From publication PMC5540273 (PLoS ONE, 2017) come the findings set out here.

Among the test systems are CDC2L2; CDK2; CDK3; CDK4-cyclinD1; CDK4-cyclinD3; CDK4; CDK5; CDK7.
Common to all, as to conditions: concentration: 1 μM, replicates: in singlicate; n = 1
In another assay the test system is T1, CDC2L5.
T1 construct: gene CDK13

The subject of the next assay is T2, CDK11.
T2 construct: gene CDK19
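Also: KINOMEscan kinase panel screen.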

Turning to `CCn1c(-c2nonc2N)nc2c(C#CC(C)(C)O)ncc(OCCCCN)c21.O=C(O)C(F)(F)F.O=C(O)C(F)(F)F` [GSK507274], the “%Inh” value in the assay on CDC2L2 turned out to be 0%; in the assay on CDC2L5, 0%; in the assay on CDK11, 0%; with CDK2 it was 3%; with CDK3, 16%; with CDK4-cyclinD1, 0%. Besides, the “%Inh” value with CDK4-cyclinD3, in the assay with CDK4, in the assay with CDK5 and in the assay with CDK7 was 0% each time.

In the case of `CC(=O)Nc1nc2cnc(Nc3cc(NC(=O)c4cccc(C5(C#N)CC5)c4Cl)ccc3C)nc2s1`, the “%Inh” value in the assay with CDC2L2 is listed as 33%; in the assay on CDC2L5 it was 17%; in the assay on CDK11, 23%; in the assay with CDK2, 0%; with CDK3 it was 0%; with CDK4-cyclinD1 it was 0%. The “%Inh” value in the assay with CDK4-cyclinD3, in the assay with CDK4, in the assay with CDK5 and with CDK7 was 0% each time.

For the compound `COc1ccc(CNC(=O)NC2CCN(c3ccnc(Nc4ccc(F)cc4)n3)CC2)cc1` [GSK1379788], the “%Inh” value with CDC2L2 is 10%; with CDC2L5, 0%; in the assay with CDK11 it was 3%; with CDK2, 0%; with CDK3, 3%; with CDK4-cyclinD1, 0%. In addition, the “%Inh” value in the assay on CDK4-cyclinD3 is given as 0%; in the assay on CDK4 it was 20%; with CDK5, 0%; in the assay with CDK7, 0%.

In the case of `COc1cccc(C2=C(Nc3ccc(Cl)c(C(=O)O)c3)C(=O)NC2=O)c1` [SB-390769], the “%Inh” value in the assay with CDC2L2 turned out to be 0%; in the assay with CDC2L5, 0%; in the assay with CDK11, 100%; in the assay with CDK2, 9%; in the assay on CDK3 it was 25%; in the assay with CDK4-cyclinD1, 7%. The “%Inh” value in the assay on CDK4-cyclinD3 came to 100%; in the assay with CDK4, 0%; in the assay with CDK5 it was 0%; in the assay on CDK7, 0%.

On to `Cc1occc1-c1ncc(OC[C@@H](N)Cc2c[nH]c3ccccc23)cc1-c1ccc2[nH]nc(C)c2c1.O=C(O)C(F)(F)F` [GSK682037], for which the “%Inh” value came to 6% in the assay on CDC2L2; 0% with CDC2L5; 35% in the assay on CDK11; 0% in the assay on CDK2; 2% in the assay with CDK3; 0% with CDK4-cyclinD1. For the same compound, the “%Inh” value in the assay with CDK4-cyclinD3 is reported as 0%; with CDK4, 0%; in the assay on CDK5, 0%; in the assay on CDK7, 30%.

Take `Cl.NC(=O)c1cccc(Nc2nccc(Nc3ccc(Oc4c(Cl)cccc4Cl)c(Cl)c3)n2)c1` [GW659009]: the “%Inh” value with CDC2L2 worked out at 2%; in the assay on CDC2L5 it was 0%; in the assay with CDK11, 88%; in the assay with CDK2, 0%; with CDK3, 0%; with CDK4-cyclinD1, 0%. Besides, the “%Inh” value was found to be 0% in the assay with CDK4-cyclinD3, 1% with CDK4, 0% in the assay on CDK5 and 0% with CDK7.

Regarding `CSc1cccc2c(-c3ccncn3)c(-c3ccc(F)cc3)nn12` [GW514786], the “%Inh” value is reported as 17% in the assay on CDC2L2; 0% with CDC2L5; 8% in the assay with CDK11; 11% with CDK2; 9% in the assay with CDK3; 13% with CDK4-cyclinD1. For the same compound, the “%Inh” value in the assay on CDK4-cyclinD3 came out at 0%; in the assay on CDK4, 15%; in the assay with CDK5, 0%; with CDK7, 2%.

`Nc1n[nH]c2cnc(-c3ccccc3)cc12` [SB-642124]: the “%Inh” value in the assay with CDC2L2 was determined as 0%; in the assay with CDC2L5, 0%; with CDK11, 0%; in the assay with CDK2 it was 0%; with CDK3, 9%; with CDK4-cyclinD1, 23%. In addition, the “%Inh” value in the assay on CDK4-cyclinD3 is 47%; in the assay on CDK4 it was 27%; in the assay on CDK5, 0%; in the assay with CDK7 it was 22%.

For `O=C(Nc1cccc(-c2nn3ccccc3c2-c2ccnc(Nc3cccc(F)c3)n2)c1)c1c(F)ccc(F)c1Cl` [GSK357952], the “%Inh” value in the assay on CDC2L2 was determined as 0%; in the assay with CDC2L5, 0%; in the assay with CDK11, 0%; with CDK2 it was 0%; in the assay with CDK3, 1%; in the assay with CDK4-cyclinD1, 0%. Further, the “%Inh” value in the assay with CDK4-cyclinD3 is 0%; in the assay with CDK4, 53%; in the assay on CDK5 it was 0%; with CDK7 it was 0%.

With `O=C(Nc1cccc(Oc2ccc3nc(NC(=O)C4CC4)cn3n2)c1)c1ccccc1C(F)(F)F`, the “%Inh” value in the assay with CDC2L2 is recorded as 14%; in the assay with CDC2L5, 25%; with CDK11, 1%; in the assay on CDK2 it was 0%; in the assay on CDK3, 21%; with CDK4-cyclinD1, 24%. Further, the “%Inh” value with CDK4-cyclinD3, in the assay on CDK4, with CDK5 and in the assay with CDK7 was 0% throughout.

`Oc1cc(Nc2ccnc3cc(I)ccc23)ccc1F` [GW552771]: the “%Inh” value is given as 0% in the assay on CDC2L2; 0% with CDC2L5; 10% in the assay with CDK11; 0% in the assay with CDK2; 0% in the assay on CDK3; 11% in the assay on CDK4-cyclinD1. Besides, the “%Inh” value in the assay with CDK4-cyclinD3, in the assay with CDK4, in the assay on CDK5 and with CDK7 was 0% throughout.

With `COc1cc(Nc2ncc3c(C)nc(-c4cc5ccccc5[nH]4)n3n2)cc(OC)c1OC` [GW869516], the “%Inh” value with CDC2L2 is on record as 8%; in the assay on CDC2L5, 0%; in the assay with CDK11, 1%; with CDK2, 0%; with CDK3, 31%; in the assay with CDK4-cyclinD1, 22%. Also, the “%Inh” value with CDK4-cyclinD3, in the assay on CDK4, in the assay with CDK5 and in the assay with CDK7 was 0% each time.

With `COc1ccc(Nc2nccc(N3CCC(NC(=O)Nc4cccc(OC)c4)C3)n2)cc1` (stereo not drawn) [GSK1379742], the “%Inh” value is on record as 0% in the assay with CDC2L2; 0% in the assay on CDC2L5; 56% in the assay on CDK11; 0% with CDK2; 27% in the assay on CDK3; 0% with CDK4-cyclinD1. Further, the “%Inh” value in the assay on CDK4-cyclinD3 is recorded as 0%; with CDK4, 13%; with CDK5 it was 0%; in the assay on CDK7 it was 0%.

With `c1ccc(Oc2ccc(Nc3ccnc4cc(-c5ccc(CNCCN6CCOCC6)o5)ccc34)cc2)nc1` [GW567145], the “%Inh” value with CDC2L2 worked out at 5%; with CDC2L5, 0%; with CDK11, 1%; with CDK2, 0%; in the assay on CDK3 it was 0%; in the assay with CDK4-cyclinD1, 38%. Also, the “%Inh” value in the assay on CDK4-cyclinD3 is 0%; in the assay with CDK4 it was 1%; with CDK5, 0%; in the assay on CDK7, 8%.

`COc1cc2c(cc1OCCN1CCNCC1)ncc1c3ccc(C#N)cc3[nH]c21`: the “%Inh” value in the assay with CDC2L2 was 0%; with CDC2L5 it was 8%; with CDK11 it was 24%; in the assay on CDK2, 0%; in the assay on CDK3 it was 17%; in the assay on CDK4-cyclinD1 it was 31%. Also, the “%Inh” value turned out to be 0% in the assay with CDK4-cyclinD3, 6% in the assay on CDK4, 3% in the assay with CDK5 and 99.7% in the assay with CDK7.
